# Laboratory results from article PMC11006913.
# Numbering of substitutions follows the chain as printed.
# Tests used:
# Assay in all cases: PBM; 200 nM protein, PBS
# Details in all cases: dsDNA, one strand shown
# HOXB9 [1] = molecular target: HOXB9 (Homo sapiens, UniProt P17482 171-250, T197M)
# HOXC10 [2] = molecular target: HOXC10 (Homo sapiens, UniProt Q9NYD6 254-340)
# HOXC10 [3] = molecular target: HOXC10 (Homo sapiens, UniProt Q9NYD6 254-340, K271E)
# PRRX1 [4] = molecular target: PRRX1 (Homo sapiens, UniProt P54821 80-166, F113S)
# Chain of PRRX1 (Homo sapiens, UniProt P54821 80-166, F113S) (P54821 80-166 F113S): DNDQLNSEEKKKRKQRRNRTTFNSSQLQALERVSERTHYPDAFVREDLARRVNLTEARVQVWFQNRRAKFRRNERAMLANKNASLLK
# HOXB9 [5] = molecular target: HOXB9 (Homo sapiens, UniProt P17482 171-250)
# Chain of HOXB9 (Homo sapiens, UniProt P17482 171-250) (P17482 171-250): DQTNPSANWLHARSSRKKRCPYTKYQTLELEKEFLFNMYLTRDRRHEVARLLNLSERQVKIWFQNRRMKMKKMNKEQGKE
# HOXB9 [6] = molecular target: HOXB9 (Homo sapiens, UniProt P17482 171-250, R186Q)
# Chain of HOXB9 (Homo sapiens, UniProt P17482 171-250, R186Q) (P17482 171-250 R186Q): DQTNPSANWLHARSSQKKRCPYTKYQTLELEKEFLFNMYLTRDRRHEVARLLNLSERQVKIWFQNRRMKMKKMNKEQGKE
# PRRX1 [7] = molecular target: PRRX1 (Homo sapiens, UniProt P54821 80-166)
# Chain of PRRX1 (Homo sapiens, UniProt P54821 80-166) (P54821 80-166): as the sequence (P54821 80-166 F113S) above, with S34F counted along it
# HOXA7 [8] = molecular target: HOXA7 (Homo sapiens, UniProt P31268 116-202)
# Chain of HOXA7 (Homo sapiens, UniProt P31268 116-202) (P31268 116-202): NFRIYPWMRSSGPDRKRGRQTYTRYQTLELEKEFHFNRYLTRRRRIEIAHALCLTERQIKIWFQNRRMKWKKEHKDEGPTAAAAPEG
# HOXA7 [9] = molecular target: HOXA7 (Homo sapiens, UniProt P31268 116-202, W177C)
# Chain of HOXA7 (Homo sapiens, UniProt P31268 116-202, W177C) (P31268 116-202 W177C): as the sequence (P31268 116-202) above, with W62C counted along it
# HOXC9 [10] = molecular target: HOXC9 (Homo sapiens, UniProt P31274 178-260, K195R)
# Chain of HOXC9 (Homo sapiens, UniProt P31274 178-260, K195R) (P31274 178-260 K195R): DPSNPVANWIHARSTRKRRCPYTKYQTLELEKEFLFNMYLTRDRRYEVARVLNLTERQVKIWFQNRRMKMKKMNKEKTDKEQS
# HOXC9 [11] = molecular target: HOXC9 (Homo sapiens, UniProt P31274 178-260)
# Chain of HOXC9 (Homo sapiens, UniProt P31274 178-260) (P31274 178-260): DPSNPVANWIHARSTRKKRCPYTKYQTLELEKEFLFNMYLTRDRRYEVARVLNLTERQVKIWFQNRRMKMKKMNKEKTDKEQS
# HOXC9 [12] = molecular target: HOXC9 (Homo sapiens, UniProt P31274 178-260, R193K)
# Chain of HOXC9 (Homo sapiens, UniProt P31274 178-260, R193K) (P31274 178-260 R193K): as the sequence (P31274 178-260) above, with R16K counted along it
# HOXC9 [13] = molecular target: HOXC9 (Homo sapiens, UniProt P31274 178-260, R222W)
# Chain of HOXC9 (Homo sapiens, UniProt P31274 178-260, R222W) (P31274 178-260 R222W): as the sequence (P31274 178-260) above, with R45W counted along it
# PAX4 [14] = molecular target: T1, PAX4 (Homo sapiens, UniProt O43316 9-242, R200K)
# T1 sequence: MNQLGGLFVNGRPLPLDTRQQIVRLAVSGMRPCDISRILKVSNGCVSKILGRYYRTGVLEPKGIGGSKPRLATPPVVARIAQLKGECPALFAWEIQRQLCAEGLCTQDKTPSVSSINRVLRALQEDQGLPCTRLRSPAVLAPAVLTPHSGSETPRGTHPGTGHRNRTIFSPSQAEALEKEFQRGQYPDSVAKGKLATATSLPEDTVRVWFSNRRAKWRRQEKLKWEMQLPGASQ
# PAX4 [15] = molecular target: T2, PAX4 (Homo sapiens, UniProt O43316 9-242)
# T2 sequence: T1 sequence with K192R
# MSX2 [16] = molecular target: MSX2 (Homo sapiens, UniProt P35548 130-214, R199I)
# Chain of MSX2 (Homo sapiens, UniProt P35548 130-214, R199I) (P35548 130-214 R199I): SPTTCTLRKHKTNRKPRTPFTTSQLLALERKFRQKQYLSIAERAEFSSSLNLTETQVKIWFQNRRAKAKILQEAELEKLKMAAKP
# PAX4 [17] = molecular target: T3, PAX4 (Homo sapiens, UniProt O43316 9-242, R200Q)
# T3 sequence: T1 sequence with K192Q
# PAX4 [18] = molecular target: T4, PAX4 (Homo sapiens, UniProt O43316 9-242, F177V)
# T4 sequence: T1 sequence with F169V, K192R
# MSX2 [19] = molecular target: MSX2 (Homo sapiens, UniProt P35548 130-214)
# Chain of MSX2 (Homo sapiens, UniProt P35548 130-214) (P35548 130-214): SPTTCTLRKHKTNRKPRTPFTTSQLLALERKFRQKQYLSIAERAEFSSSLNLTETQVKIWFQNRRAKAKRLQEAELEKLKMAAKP
# PAX4 [20] = molecular target: T5, PAX4 (Homo sapiens, UniProt O43316 9-242, F177Y)
# T5 sequence: T1 sequence with F169Y, K192R
# MSX2 [21] = molecular target: MSX2 (Homo sapiens, UniProt P35548 130-214, F161Y)
# Chain of MSX2 (Homo sapiens, UniProt P35548 130-214, F161Y) (P35548 130-214 F161Y): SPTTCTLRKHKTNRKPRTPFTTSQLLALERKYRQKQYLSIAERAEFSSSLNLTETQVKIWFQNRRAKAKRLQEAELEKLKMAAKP
# PAX4 [22] = molecular target: T6, PAX4 (Homo sapiens, UniProt O43316 9-242, R227W)
# T6 sequence: T1 sequence with K192R, R219W
# ALX4 [23] = molecular target: ALX4 (Homo sapiens, UniProt Q9H161 200-286)
# Chain of ALX4 (Homo sapiens, UniProt Q9H161 200-286) (Q9H161 200-286): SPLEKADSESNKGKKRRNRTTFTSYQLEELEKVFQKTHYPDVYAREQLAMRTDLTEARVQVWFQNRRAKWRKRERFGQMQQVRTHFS
# ALX4 [24] = molecular target: ALX4 (Homo sapiens, UniProt Q9H161 200-286, Q225E)
# Chain of ALX4 (Homo sapiens, UniProt Q9H161 200-286, Q225E) (Q9H161 200-286 Q225E): as the sequence (Q9H161 200-286) above, with Q26E counted along it
# HOXD13 [25] = molecular target: HOXD13 (Homo sapiens, UniProt P35453 263-343, T313R)
# Chain of HOXD13 (Homo sapiens, UniProt P35453 263-343, T313R) (P35453 263-343 T313R): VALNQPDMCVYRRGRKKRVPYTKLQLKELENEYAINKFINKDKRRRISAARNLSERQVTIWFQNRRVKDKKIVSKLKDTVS
# HOXD13 [26] = molecular target: HOXD13 (Homo sapiens, UniProt P35453 263-343)
# Chain of HOXD13 (Homo sapiens, UniProt P35453 263-343) (P35453 263-343): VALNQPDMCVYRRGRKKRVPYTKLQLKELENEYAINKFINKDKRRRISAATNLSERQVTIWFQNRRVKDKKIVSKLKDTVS
# HOXD13 [27] = molecular target: HOXD13 (Homo sapiens, UniProt P35453 263-343, T313A)
# Chain of HOXD13 (Homo sapiens, UniProt P35453 263-343, T313A) (P35453 263-343 T313A): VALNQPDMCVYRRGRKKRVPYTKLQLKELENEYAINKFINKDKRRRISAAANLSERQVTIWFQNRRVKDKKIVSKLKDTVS
# HOXA2 [28] = molecular target: HOXA2 (Homo sapiens, UniProt O43364 129-215, R185T)
# Chain of HOXA2 (Homo sapiens, UniProt O43364 129-215, R185T) (O43364 129-215 R185T): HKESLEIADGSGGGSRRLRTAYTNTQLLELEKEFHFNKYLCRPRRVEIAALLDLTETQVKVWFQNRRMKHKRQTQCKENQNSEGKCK
# ALX3 [29] = molecular target: ALX3 (Homo sapiens, UniProt O95076 139-225, N203Q)
# Chain of ALX3 (Homo sapiens, UniProt O95076 139-225, N203Q) (O95076 139-225 N203Q): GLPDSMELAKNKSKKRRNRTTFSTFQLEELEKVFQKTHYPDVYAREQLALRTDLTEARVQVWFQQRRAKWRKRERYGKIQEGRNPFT
# HOXA2 [30] = molecular target: HOXA2 (Homo sapiens, UniProt O43364 129-215, R185K)
# Chain of HOXA2 (Homo sapiens, UniProt O43364 129-215, R185K) (O43364 129-215 R185K): as the sequence (O43364 129-215 R185T) above, with T57K counted along it
# ALX3 [31] = molecular target: ALX3 (Homo sapiens, UniProt O95076 139-225)
# Chain of ALX3 (Homo sapiens, UniProt O95076 139-225) (O95076 139-225): as the sequence (O95076 139-225 N203Q) above, with Q65N counted along it
# ALX3 [32] = molecular target: ALX3 (Homo sapiens, UniProt O95076 139-225, L168Q)
# Chain of ALX3 (Homo sapiens, UniProt O95076 139-225, L168Q) (O95076 139-225 L168Q): as the sequence (O95076 139-225 N203Q) above, with L30Q, Q65N counted along it
# ALX3 [33] = molecular target: ALX3 (Homo sapiens, UniProt O95076 139-225, L168V)
# Chain of ALX3 (Homo sapiens, UniProt O95076 139-225, L168V) (O95076 139-225 L168V): as the sequence (O95076 139-225 N203Q) above, with L30V, Q65N counted along it
# HOXA2 [34] = molecular target: HOXA2 (Homo sapiens, UniProt O43364 129-215, Y150S)
# Chain of HOXA2 (Homo sapiens, UniProt O43364 129-215, Y150S) (O43364 129-215 Y150S): as the sequence (O43364 129-215 R185T) above, with Y22S, T57R counted along it
# ALX3 [35] = molecular target: ALX3 (Homo sapiens, UniProt O95076 139-225, N203S)
# Chain of ALX3 (Homo sapiens, UniProt O95076 139-225, N203S) (O95076 139-225 N203S): as the sequence (O95076 139-225 N203Q) above, with Q65S counted along it
# HOXA2 [36] = molecular target: HOXA2 (Homo sapiens, UniProt O43364 129-215)
# Chain of HOXA2 (Homo sapiens, UniProt O43364 129-215) (O43364 129-215): as the sequence (O43364 129-215 R185T) above, with T57R counted along it
# Chain of HOXB9 (Homo sapiens, UniProt P17482 171-250, T197M) (P17482 171-250 T197M): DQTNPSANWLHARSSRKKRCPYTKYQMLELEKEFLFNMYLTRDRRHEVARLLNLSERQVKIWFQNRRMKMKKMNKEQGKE
# Chain of HOXC10 (Homo sapiens, UniProt Q9NYD6 254-340) (Q9NYD6 254-340): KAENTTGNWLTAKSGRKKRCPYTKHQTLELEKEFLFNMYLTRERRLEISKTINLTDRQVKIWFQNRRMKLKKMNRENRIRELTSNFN
# Chain of HOXC10 (Homo sapiens, UniProt Q9NYD6 254-340, K271E) (Q9NYD6 254-340 K271E): as the sequence (Q9NYD6 254-340) above, with K18E counted along it
sequence,measurement,setting,value
AGTCGTTA,binding signal,HOXB9 [1],"10 upbm affinity estimate (log intensity, higher = more binding, comparable within an allelic series)"
same,binding signal,HOXC10 [2],"12.2 upbm affinity estimate (log intensity, higher = more binding, comparable within an allelic series)"
same,binding signal,HOXC10 [3],"12.1 upbm affinity estimate (log intensity, higher = more binding, comparable within an allelic series)"
GCCGGAGC,binding signal,HOXB9 [1],"8.56 upbm affinity estimate (log intensity, higher = more binding, comparable within an allelic series)"
same,binding signal,PRRX1 [4],"9.3 upbm affinity estimate (log intensity, higher = more binding, comparable within an allelic series)"
same,binding signal,HOXB9 [5],"8.68 upbm affinity estimate (log intensity, higher = more binding, comparable within an allelic series)"
same,binding signal,HOXB9 [6],"8.69 upbm affinity estimate (log intensity, higher = more binding, comparable within an allelic series)"
same,binding signal,PRRX1 [7],"9.61 upbm affinity estimate (log intensity, higher = more binding, comparable within an allelic series)"
CTAGGCTC,binding signal,HOXB9 [1],"8.49 upbm affinity estimate (log intensity, higher = more binding, comparable within an allelic series)"
same,binding signal,HOXA7 [8],"8.33 upbm affinity estimate (log intensity, higher = more binding, comparable within an allelic series)"
same,binding signal,HOXB9 [5],"8.52 upbm affinity estimate (log intensity, higher = more binding, comparable within an allelic series)"
same,binding signal,HOXB9 [6],"8.53 upbm affinity estimate (log intensity, higher = more binding, comparable within an allelic series)"
same,binding signal,HOXA7 [9],"8.41 upbm affinity estimate (log intensity, higher = more binding, comparable within an allelic series)"
CCGCTCCG,binding signal,HOXB9 [1],"8.44 upbm affinity estimate (log intensity, higher = more binding, comparable within an allelic series)"
same,binding signal,HOXC9 [10],"9.63 upbm affinity estimate (log intensity, higher = more binding, comparable within an allelic series)"
same,binding signal,HOXB9 [5],"8.59 upbm affinity estimate (log intensity, higher = more binding, comparable within an allelic series)"
same,binding signal,HOXC9 [11],"9.73 upbm affinity estimate (log intensity, higher = more binding, comparable within an allelic series)"
same,binding signal,HOXC9 [12],"9.74 upbm affinity estimate (log intensity, higher = more binding, comparable within an allelic series)"
same,binding signal,HOXB9 [6],"8.66 upbm affinity estimate (log intensity, higher = more binding, comparable within an allelic series)"
same,binding signal,HOXC9 [13],"9.7 upbm affinity estimate (log intensity, higher = more binding, comparable within an allelic series)"
AGCCGCAG,binding signal,HOXB9 [1],"8.34 upbm affinity estimate (log intensity, higher = more binding, comparable within an allelic series)"
same,binding signal,PAX4 [14],"9.2 upbm affinity estimate (log intensity, higher = more binding, comparable within an allelic series)"
same,binding signal,PAX4 [15],"9.21 upbm affinity estimate (log intensity, higher = more binding, comparable within an allelic series)"
same,binding signal,HOXB9 [5],"8.11 upbm affinity estimate (log intensity, higher = more binding, comparable within an allelic series)"
same,binding signal,MSX2 [16],"9.46 upbm affinity estimate (log intensity, higher = more binding, comparable within an allelic series)"
same,binding signal,PAX4 [17],"9.21 upbm affinity estimate (log intensity, higher = more binding, comparable within an allelic series)"
same,binding signal,PAX4 [18],"9.11 upbm affinity estimate (log intensity, higher = more binding, comparable within an allelic series)"
same,binding signal,MSX2 [19],"9.43 upbm affinity estimate (log intensity, higher = more binding, comparable within an allelic series)"
same,binding signal,PAX4 [20],"9.12 upbm affinity estimate (log intensity, higher = more binding, comparable within an allelic series)"
same,binding signal,HOXB9 [6],"8.24 upbm affinity estimate (log intensity, higher = more binding, comparable within an allelic series)"
same,binding signal,MSX2 [21],"9.5 upbm affinity estimate (log intensity, higher = more binding, comparable within an allelic series)"
same,binding signal,PAX4 [22],"9.18 upbm affinity estimate (log intensity, higher = more binding, comparable within an allelic series)"
GGAGCCAC,binding signal,HOXB9 [1],"8.39 upbm affinity estimate (log intensity, higher = more binding, comparable within an allelic series)"
same,binding signal,ALX4 [23],"8.24 upbm affinity estimate (log intensity, higher = more binding, comparable within an allelic series)"
same,binding signal,ALX4 [24],"8.19 upbm affinity estimate (log intensity, higher = more binding, comparable within an allelic series)"
same,binding signal,HOXB9 [5],"8.65 upbm affinity estimate (log intensity, higher = more binding, comparable within an allelic series)"
same,binding signal,HOXB9 [6],"8.65 upbm affinity estimate (log intensity, higher = more binding, comparable within an allelic series)"
ACCGGCAG,binding signal,HOXB9 [1],"8.5 upbm affinity estimate (log intensity, higher = more binding, comparable within an allelic series)"
same,binding signal,PRRX1 [4],"9.27 upbm affinity estimate (log intensity, higher = more binding, comparable within an allelic series)"
same,binding signal,HOXB9 [5],"8.43 upbm affinity estimate (log intensity, higher = more binding, comparable within an allelic series)"
same,binding signal,MSX2 [16],"9.63 upbm affinity estimate (log intensity, higher = more binding, comparable within an allelic series)"
same,binding signal,HOXD13 [25],"9.44 upbm affinity estimate (log intensity, higher = more binding, comparable within an allelic series)"
same,binding signal,HOXD13 [26],"9.57 upbm affinity estimate (log intensity, higher = more binding, comparable within an allelic series)"
same,binding signal,MSX2 [19],"9.62 upbm affinity estimate (log intensity, higher = more binding, comparable within an allelic series)"
same,binding signal,HOXD13 [27],"9.67 upbm affinity estimate (log intensity, higher = more binding, comparable within an allelic series)"
same,binding signal,HOXB9 [6],"8.48 upbm affinity estimate (log intensity, higher = more binding, comparable within an allelic series)"
same,binding signal,MSX2 [21],"9.59 upbm affinity estimate (log intensity, higher = more binding, comparable within an allelic series)"
same,binding signal,PRRX1 [7],"9.41 upbm affinity estimate (log intensity, higher = more binding, comparable within an allelic series)"
ATAAAATG,binding signal,HOXB9 [1],"9.81 upbm affinity estimate (log intensity, higher = more binding, comparable within an allelic series)"
same,binding signal,HOXC9 [10],"12.5 upbm affinity estimate (log intensity, higher = more binding, comparable within an allelic series)"
same,binding signal,HOXB9 [5],"11.7 upbm affinity estimate (log intensity, higher = more binding, comparable within an allelic series)"
same,binding signal,HOXC9 [11],"12.6 upbm affinity estimate (log intensity, higher = more binding, comparable within an allelic series)"
same,binding signal,HOXC9 [12],"12.6 upbm affinity estimate (log intensity, higher = more binding, comparable within an allelic series)"
same,binding signal,HOXB9 [6],"11.6 upbm affinity estimate (log intensity, higher = more binding, comparable within an allelic series)"
same,binding signal,HOXC9 [13],"11 upbm affinity estimate (log intensity, higher = more binding, comparable within an allelic series)"
AGGCCCCC,binding signal,HOXB9 [1],"8.34 upbm affinity estimate (log intensity, higher = more binding, comparable within an allelic series)"
same,binding signal,PAX4 [14],"9.04 upbm affinity estimate (log intensity, higher = more binding, comparable within an allelic series)"
same,binding signal,PAX4 [15],"9.05 upbm affinity estimate (log intensity, higher = more binding, comparable within an allelic series)"
same,binding signal,HOXA2 [28],"7.07 upbm affinity estimate (log intensity, higher = more binding, comparable within an allelic series)"
same,binding signal,HOXB9 [5],"8.29 upbm affinity estimate (log intensity, higher = more binding, comparable within an allelic series)"
same,binding signal,ALX3 [29],"7.63 upbm affinity estimate (log intensity, higher = more binding, comparable within an allelic series)"
same,binding signal,PAX4 [17],"9.09 upbm affinity estimate (log intensity, higher = more binding, comparable within an allelic series)"
same,binding signal,HOXA2 [30],"9.91 upbm affinity estimate (log intensity, higher = more binding, comparable within an allelic series)"
same,binding signal,PAX4 [18],"8.99 upbm affinity estimate (log intensity, higher = more binding, comparable within an allelic series)"
same,binding signal,ALX3 [31],"7.61 upbm affinity estimate (log intensity, higher = more binding, comparable within an allelic series)"
same,binding signal,PAX4 [20],"8.97 upbm affinity estimate (log intensity, higher = more binding, comparable within an allelic series)"
same,binding signal,ALX3 [32],"7.47 upbm affinity estimate (log intensity, higher = more binding, comparable within an allelic series)"
same,binding signal,HOXB9 [6],"8.32 upbm affinity estimate (log intensity, higher = more binding, comparable within an allelic series)"
same,binding signal,ALX3 [33],"7.5 upbm affinity estimate (log intensity, higher = more binding, comparable within an allelic series)"
same,binding signal,PAX4 [22],"9.06 upbm affinity estimate (log intensity, higher = more binding, comparable within an allelic series)"
same,binding signal,HOXA2 [34],"10.2 upbm affinity estimate (log intensity, higher = more binding, comparable within an allelic series)"
same,binding signal,ALX3 [35],"7.61 upbm affinity estimate (log intensity, higher = more binding, comparable within an allelic series)"
same,binding signal,HOXA2 [36],"7.21 upbm affinity estimate (log intensity, higher = more binding, comparable within an allelic series)"
